The text below walks through data of the supplement of paper PMC10849652.

Common to all, as to assay: log2 fold change, soluble protein after heating vs DMSO (PISA); higher = thermal stabilisation; K562 cells, 10 uM, 30 min; active = over 0.2 and 3.5 SD of the protein, either way, in both replicates (recomputed)
Compound in one experiment: Cc1ccc(NC(=O)c2ccc(CN3CC[C@H](N(C)C)C3)c(C(F)(F)F)c2)cc1Nc1nccc(-c2cncnc2)n1 [bafetinib]
Summed up:
(§1)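 K562 cells (2×10^6 cells/mL) were treated with 10 μM compound for 30 min, and aliquots were heated for 3 min over 48°C-58°C. Pooled aliquots were extracted in PBS with 0.5% NP-40 at 4°C, and the supernatant after 21,000xg for 90 min was measured by TMTpro 16plex LC-MS/MS with channel sums equalised. Reported thermal stability, relative to control samples and from duplicates, is a log2 fold change.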

Compound in experiment [1]: Cc1cccc(CC(=O)N2CCc3c2ccc(-c2cn(C)c4ncnc(N)c24)c3F)n1
Summed up:
as §1

Compound in the next experiment: Cc1cn(-c2cc(NC(=O)c3ccc(C)c(Nc4nccc(-c5cccnc5)n4)c3)cc(C(F)(F)F)c2)cn1 [nilotinib]
The method, boiled down: as §1

Compound in experiment [2]: Cc1nc(Nc2n[nH]c3c2CN(C(=O)N[C@H](CN(C)C)c2ccccc2)C3(C)C)c2sccc2n1
Summed up: as §1

Compound in a further experiment: Cc1nc(Nc2ncc(C(=O)Nc3c(C)cccc3Cl)s2)cc(N2CCN(CCO)CC2)n1 [dasatinib]
Summed up:
as §1

Compound in experiment [3]: Cc1ncc(-c2ccnc(Nc3ccc(S(C)(=O)=O)cc3)n2)n1C(C)C
The method, boiled down: as §1

Compound in experiment [4]: Cn1cc(-c2ccc3c(c2)CCN3C(=O)Cc2cccc(C(F)(F)F)c2)c2c(N)ncnc21
Summed up: as §1

Compound in experiment [5]: Cn1cc(-c2ccc3nnc(C(F)(F)c4ccc5ncccc5c4)n3n2)cn1
Summed up: as §1

Compound in a further experiment: Cn1cncc1[C@@](N)(c1ccc(Cl)cc1)c1ccc2c(c1)c(-c1cccc(Cl)c1)cc(=O)n2C [tipifarnib]
The method, boiled down: as §1

Compound in a further experiment: FC(F)(F)c1ccc(/C=C/c2nc(COc3ccc(CCCCn4ccnn4)cc3)co2)cc1 [mubritinib]
The method, boiled down: as §1

The full data set covers some 7,900 targets. This sample favours those with a hit. About 0.6% of all pairs of compound and target were hits. Values without a mark were called inactive.

Chain of UniProt P13473 (P13473 whole entry, looked up): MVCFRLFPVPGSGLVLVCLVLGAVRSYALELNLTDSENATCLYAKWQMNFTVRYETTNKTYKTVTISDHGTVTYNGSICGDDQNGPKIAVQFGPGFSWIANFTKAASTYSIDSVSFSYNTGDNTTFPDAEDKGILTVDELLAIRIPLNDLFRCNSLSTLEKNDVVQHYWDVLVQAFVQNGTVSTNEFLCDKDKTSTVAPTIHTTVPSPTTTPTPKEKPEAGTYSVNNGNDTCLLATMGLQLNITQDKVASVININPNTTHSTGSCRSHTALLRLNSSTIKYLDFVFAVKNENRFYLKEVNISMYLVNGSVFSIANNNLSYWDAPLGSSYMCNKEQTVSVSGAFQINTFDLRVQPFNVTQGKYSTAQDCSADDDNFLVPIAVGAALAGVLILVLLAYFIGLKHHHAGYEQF
Chain of UniProt Q92604 (Q92604 whole entry, looked up): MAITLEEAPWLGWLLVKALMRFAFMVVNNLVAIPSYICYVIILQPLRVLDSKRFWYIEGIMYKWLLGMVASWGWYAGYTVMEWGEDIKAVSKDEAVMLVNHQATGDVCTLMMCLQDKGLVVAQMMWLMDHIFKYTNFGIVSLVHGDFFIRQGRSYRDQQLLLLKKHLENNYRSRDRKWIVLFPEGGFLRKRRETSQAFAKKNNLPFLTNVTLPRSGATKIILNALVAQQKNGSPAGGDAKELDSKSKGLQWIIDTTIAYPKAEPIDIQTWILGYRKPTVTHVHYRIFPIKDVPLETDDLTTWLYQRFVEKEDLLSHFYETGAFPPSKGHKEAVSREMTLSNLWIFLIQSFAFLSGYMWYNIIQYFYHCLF
Chain of UniProt P49137 (P49137 whole entry, looked up): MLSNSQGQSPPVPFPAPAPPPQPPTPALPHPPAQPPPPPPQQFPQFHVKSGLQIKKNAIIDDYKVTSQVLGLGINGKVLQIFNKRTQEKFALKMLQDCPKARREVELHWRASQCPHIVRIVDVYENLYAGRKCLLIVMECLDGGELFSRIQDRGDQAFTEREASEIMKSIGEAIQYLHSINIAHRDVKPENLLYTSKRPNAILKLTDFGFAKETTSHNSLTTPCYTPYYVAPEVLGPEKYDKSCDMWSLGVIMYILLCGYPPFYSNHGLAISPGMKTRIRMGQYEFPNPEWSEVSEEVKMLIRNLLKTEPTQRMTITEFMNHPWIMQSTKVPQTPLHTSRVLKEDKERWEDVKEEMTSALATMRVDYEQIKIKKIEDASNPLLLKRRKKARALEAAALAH
Chain of UniProt Q86VI4 (Q86VI4 whole entry, looked up): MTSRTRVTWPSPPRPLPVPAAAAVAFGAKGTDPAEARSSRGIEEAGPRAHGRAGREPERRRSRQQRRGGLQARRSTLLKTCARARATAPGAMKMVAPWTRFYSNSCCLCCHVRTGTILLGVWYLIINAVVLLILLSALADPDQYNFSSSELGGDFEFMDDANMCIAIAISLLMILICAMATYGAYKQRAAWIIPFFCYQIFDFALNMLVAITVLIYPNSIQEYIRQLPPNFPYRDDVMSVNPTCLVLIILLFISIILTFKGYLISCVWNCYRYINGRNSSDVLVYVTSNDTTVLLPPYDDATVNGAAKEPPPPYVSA
Chain of UniProt Q15528 (Q15528 whole entry, looked up): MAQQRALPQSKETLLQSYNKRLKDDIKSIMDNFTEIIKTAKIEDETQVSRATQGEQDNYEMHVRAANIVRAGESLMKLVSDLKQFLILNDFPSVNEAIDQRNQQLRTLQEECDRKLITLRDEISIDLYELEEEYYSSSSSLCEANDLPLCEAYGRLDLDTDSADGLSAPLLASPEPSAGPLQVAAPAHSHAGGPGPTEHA
Chain of UniProt Q9Y287 (Q9Y287 whole entry, looked up): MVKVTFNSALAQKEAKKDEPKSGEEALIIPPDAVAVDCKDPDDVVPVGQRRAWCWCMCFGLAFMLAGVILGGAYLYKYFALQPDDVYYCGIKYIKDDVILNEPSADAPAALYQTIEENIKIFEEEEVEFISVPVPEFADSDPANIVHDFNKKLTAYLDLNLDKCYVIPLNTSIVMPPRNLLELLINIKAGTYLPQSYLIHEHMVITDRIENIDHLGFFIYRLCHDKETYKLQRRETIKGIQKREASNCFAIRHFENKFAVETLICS
Chain of UniProt Q8WVP7 (Q8WVP7 whole entry, looked up): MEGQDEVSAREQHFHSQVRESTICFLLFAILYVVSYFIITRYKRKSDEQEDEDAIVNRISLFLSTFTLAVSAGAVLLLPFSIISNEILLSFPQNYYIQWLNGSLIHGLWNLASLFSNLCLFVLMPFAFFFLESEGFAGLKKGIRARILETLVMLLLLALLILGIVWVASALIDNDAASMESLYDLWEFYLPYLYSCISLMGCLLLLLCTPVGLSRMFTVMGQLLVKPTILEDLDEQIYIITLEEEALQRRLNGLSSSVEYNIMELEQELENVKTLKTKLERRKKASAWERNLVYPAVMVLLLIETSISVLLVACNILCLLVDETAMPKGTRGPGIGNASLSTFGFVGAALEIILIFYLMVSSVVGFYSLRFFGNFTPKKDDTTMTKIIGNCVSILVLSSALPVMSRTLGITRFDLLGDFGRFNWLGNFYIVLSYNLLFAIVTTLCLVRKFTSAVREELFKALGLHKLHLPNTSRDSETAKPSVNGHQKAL
Chain of UniProt Q9BQD3 (Q9BQD3 whole entry, looked up): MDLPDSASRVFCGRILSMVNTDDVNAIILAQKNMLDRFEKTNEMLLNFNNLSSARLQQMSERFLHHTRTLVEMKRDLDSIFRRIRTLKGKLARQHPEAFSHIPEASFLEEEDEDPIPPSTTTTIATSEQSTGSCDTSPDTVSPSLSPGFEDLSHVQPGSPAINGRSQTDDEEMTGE
Chain of UniProt Q08334 (Q08334 whole entry, looked up): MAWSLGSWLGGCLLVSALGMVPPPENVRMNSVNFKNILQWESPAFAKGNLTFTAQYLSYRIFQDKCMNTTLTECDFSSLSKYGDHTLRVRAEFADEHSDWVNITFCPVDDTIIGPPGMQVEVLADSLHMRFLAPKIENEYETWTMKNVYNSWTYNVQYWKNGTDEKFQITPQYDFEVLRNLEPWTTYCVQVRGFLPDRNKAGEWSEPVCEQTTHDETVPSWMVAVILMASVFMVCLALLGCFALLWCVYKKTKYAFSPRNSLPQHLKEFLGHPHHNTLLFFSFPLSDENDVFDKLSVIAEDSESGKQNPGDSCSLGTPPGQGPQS
Chain of UniProt Q8IW41 (Q8IW41 whole entry, looked up): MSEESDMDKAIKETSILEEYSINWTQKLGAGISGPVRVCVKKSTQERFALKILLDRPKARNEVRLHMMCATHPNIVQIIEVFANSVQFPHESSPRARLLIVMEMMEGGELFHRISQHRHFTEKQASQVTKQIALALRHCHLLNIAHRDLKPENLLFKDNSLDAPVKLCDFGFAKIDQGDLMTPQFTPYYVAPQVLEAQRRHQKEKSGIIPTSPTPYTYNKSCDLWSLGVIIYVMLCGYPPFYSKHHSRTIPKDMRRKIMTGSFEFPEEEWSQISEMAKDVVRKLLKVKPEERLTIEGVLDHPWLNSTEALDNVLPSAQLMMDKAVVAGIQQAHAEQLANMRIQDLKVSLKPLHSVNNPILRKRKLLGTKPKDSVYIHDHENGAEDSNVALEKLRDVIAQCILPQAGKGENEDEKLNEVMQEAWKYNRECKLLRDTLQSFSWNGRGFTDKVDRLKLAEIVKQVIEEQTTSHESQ
Chain of UniProt O60291 (O60291 whole entry, looked up): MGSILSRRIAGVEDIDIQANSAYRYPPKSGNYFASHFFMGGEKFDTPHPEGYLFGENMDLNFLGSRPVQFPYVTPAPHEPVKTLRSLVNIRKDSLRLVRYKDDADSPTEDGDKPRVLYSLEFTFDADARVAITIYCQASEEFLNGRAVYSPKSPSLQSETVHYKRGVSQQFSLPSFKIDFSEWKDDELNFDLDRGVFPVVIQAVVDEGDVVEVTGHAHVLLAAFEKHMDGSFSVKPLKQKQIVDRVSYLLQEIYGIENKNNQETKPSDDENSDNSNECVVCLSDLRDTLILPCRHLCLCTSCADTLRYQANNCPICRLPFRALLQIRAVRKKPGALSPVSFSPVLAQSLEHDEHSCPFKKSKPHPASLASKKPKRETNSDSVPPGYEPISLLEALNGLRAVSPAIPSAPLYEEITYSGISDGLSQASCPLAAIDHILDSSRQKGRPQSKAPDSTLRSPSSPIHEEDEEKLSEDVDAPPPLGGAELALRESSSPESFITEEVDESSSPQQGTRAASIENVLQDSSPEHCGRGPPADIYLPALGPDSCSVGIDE
Chain of UniProt Q13422 (Q13422 whole entry, looked up): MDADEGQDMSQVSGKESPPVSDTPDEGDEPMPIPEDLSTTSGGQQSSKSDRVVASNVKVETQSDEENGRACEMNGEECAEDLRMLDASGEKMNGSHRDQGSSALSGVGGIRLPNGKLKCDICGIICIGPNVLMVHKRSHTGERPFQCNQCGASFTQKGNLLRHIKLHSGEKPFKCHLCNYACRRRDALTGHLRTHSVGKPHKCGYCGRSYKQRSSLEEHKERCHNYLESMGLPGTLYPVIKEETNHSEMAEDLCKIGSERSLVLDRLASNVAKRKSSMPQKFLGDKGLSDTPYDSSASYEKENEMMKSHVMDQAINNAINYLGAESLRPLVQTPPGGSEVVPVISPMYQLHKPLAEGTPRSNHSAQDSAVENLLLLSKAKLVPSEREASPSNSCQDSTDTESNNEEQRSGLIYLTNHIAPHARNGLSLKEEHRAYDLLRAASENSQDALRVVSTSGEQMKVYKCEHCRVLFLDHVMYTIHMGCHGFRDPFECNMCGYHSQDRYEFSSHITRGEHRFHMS
Chain of UniProt Q9GZY8 (Q9GZY8 whole entry, looked up): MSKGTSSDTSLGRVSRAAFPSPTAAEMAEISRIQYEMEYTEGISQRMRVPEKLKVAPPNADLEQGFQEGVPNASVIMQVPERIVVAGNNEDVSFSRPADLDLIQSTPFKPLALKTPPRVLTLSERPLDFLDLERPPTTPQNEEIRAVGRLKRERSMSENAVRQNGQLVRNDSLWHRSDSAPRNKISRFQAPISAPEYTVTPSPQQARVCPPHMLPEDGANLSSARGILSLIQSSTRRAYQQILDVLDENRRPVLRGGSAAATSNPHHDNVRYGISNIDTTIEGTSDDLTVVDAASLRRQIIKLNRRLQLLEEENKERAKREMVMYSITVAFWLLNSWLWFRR

As for IKZF1 (UniProt Q13422), the log2 fold change with bafetinib was -0.062; in experiment [1], -0.004; with nilotinib, 0.237; in [2], -0.347; with dasatinib, -0.121; in experiment [3] it was -0.112. In addition, the log2 fold change in experiment [4] was 0.072; in [5], 0.119; in the experiment with tipifarnib, -0.026; in the experiment with mubritinib it was -0.07.
Consider MAPKAPK2 (UniProt P49137), for which the log2 fold change with bafetinib was 0.125; in [1] it was 0.017; with nilotinib, 0.145; in experiment [2], 0.045; in the experiment with dasatinib it was -0.086; in experiment [3] it was -0.011. For the same target, the log2 fold change in [4] is -0.014; in experiment [5], -0.022; with tipifarnib it was -0.022; with mubritinib it was -0.009.
Consider MAPKAPK5 (UniProt Q8IW41), for which the log2 fold change was 0.123 with bafetinib; -0.014 in experiment [1]; 0.057 with nilotinib; -0.035 in experiment [2]; -0.031 with dasatinib; 0.052 in [3]. The log2 fold change in [4] is -0.065; in [5], -0.074; in the experiment with tipifarnib, -0.083; with mubritinib it was 0.075.
For IL10RB (UniProt Q08334), the log2 fold change with bafetinib was -0.079; in experiment [1], -0.031; with nilotinib, 0.026; in experiment [2], 0.151; with dasatinib, 0.068; in [3], 0.105. The log2 fold change with tipifarnib is 0.126.
Take MFSD1 isoform 6 (UniProt Q9H3U5): the log2 fold change with bafetinib is -0.123; in [1], 0.066; in the experiment with nilotinib it was -0.017; in experiment [2], 0.046; in experiment [3], -0.016; in experiment [4], -0.034. The results for the log2 fold change (in experiment [5]; in the experiment with tipifarnib; in the experiment with mubritinib) were 0.033, 0.05 and 0.005, respectively.
LMBR1 isoform 3 (UniProt Q8WVP7): the log2 fold change with bafetinib was -0.182; in experiment [1], 0.007; in the experiment with dasatinib, 0.012; in [4], 0.093; in [5], -0.143; with tipifarnib, -0.044. The log2 fold change with mubritinib is 0.063.
ILRUN (UniProt Q9H6K1): the log2 fold change in the experiment with bafetinib was -0.05; with nilotinib, -0.01; in experiment [2] it was -0.086; with dasatinib, -0.08; in experiment [3], 0.258 (active); in [4] it was -0.013. Moreover, the log2 fold change in [5] is -0.039; with tipifarnib, -0.023; with mubritinib it was 0.029.
In the case of ITM2B (UniProt Q9Y287), the log2 fold change with bafetinib was -0.112; in the experiment with nilotinib it was 0.006; in experiment [2] it was -0.062; with dasatinib, 0.006; in experiment [3] it was 0.033; in experiment [4], 0.035. Besides, the log2 fold change is -0.04 in experiment [5], 0.006 with tipifarnib and 0.059 with mubritinib.
Take MGRN1 isoform 2 (UniProt O60291): the log2 fold change with bafetinib is -0.07; in experiment [1], -0.227; in experiment [4], -0.149; in experiment [5], 0.027; with tipifarnib, 0.2.
As for LPGAT1 (UniProt Q92604), the log2 fold change with bafetinib was -0.086; with nilotinib, -0.04; in experiment [2], -0.128; in the experiment with dasatinib, 0.086; in [3], 0.048; in experiment [4] it was 0.055. For the same target, the log2 fold change was -0.082 in experiment [5], 0.01 with tipifarnib and 0.067 with mubritinib.
In the case of KXD1 (UniProt Q9BQD3), the log2 fold change in the experiment with bafetinib is -0.131; in [1], 0.045; with dasatinib, -0.082; in experiment [4], 0.019; in [5], 0.085; in the experiment with tipifarnib, 0.024. In the experiment with mubritinib, the log2 fold change was 0.052.
With MED22 (UniProt Q15528), the log2 fold change with bafetinib was -0.137; in the experiment with nilotinib, 0.019; in [2], -0.048; in the experiment with dasatinib it was -0.009; in experiment [3] it was -0.011; in [4], 0.102. Further, the log2 fold change in experiment [5] is 0.059; with mubritinib, -0.043.
As to LAMP2 isoform 2 (UniProt P13473), the log2 fold change was -0.014 with bafetinib; -0.014 in experiment [1]; 0.018 with nilotinib; -0.009 in [2]; -0.047 with dasatinib; 0 in experiment [3]. Also, the log2 fold change in experiment [4] was 0.005; with tipifarnib it was 0.126; with mubritinib, 0.003.
For the target MFF (UniProt Q9GZY8), the log2 fold change was -0.065 with bafetinib; -0.049 in [1]; -0.057 in the experiment with nilotinib; -0.073 in [2]; 0.014 in the experiment with dasatinib; -0.017 in experiment [3]. The log2 fold change in experiment [4] is -0.011; in experiment [5], -0.05; with tipifarnib, 0.073; in the experiment with mubritinib it was 0.035.
For the target MARK2 (UniProt E9PC69), the log2 fold change was 0.116 with bafetinib; -0.007 with nilotinib; -0.451 in experiment [2]; -0.158 with dasatinib; -0.031 in [3]; -0.038 in experiment [4]. The log2 fold change is -0.088 in experiment [5] and -0.215 with tipifarnib.
Regarding LAPTM4B (UniProt Q86VI4), the log2 fold change in the experiment with bafetinib was 0.024; in experiment [1], -0.137; with mubritinib, 0.017.
